The text below walks through data of PubChem BioAssay (EPA / NIEHS).

Active and inactive are the calls of the source. The calls were made as follows: active = hit-call score of the fitted dose curve at least 0.9, where 1 is the maximum; inactive = score below 0.9.

Read-out in test [1]: C-C motif chemokine 2 (Homo sapiens) (UniProt P13500)
Nature of the test: BSK_KF3CT_MCP1: BioMAP Diversity Plus: KF3CT Assay for Monocyte Chemoattractant Protein 1 (MCP1/CCL2) Biomarker Activity (AID 2283073). The settings on record: primary human keratinocytes with fibroblasts; actives raise or lower the signal. A digest of the protocol:
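Biomarker MCP-1 is measured by ELISA in primary human keratinocytes co-cultured with foreskin fibroblasts, 24 h after chemical treatment; DMSO serves as the negative control and activity baseline.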

Read-out in test [2]: Matrix Metallopeptidase 9 (MMP9), MMP9 (gene 4318)
Nature of the test: BSK_KF3CT_MMP9: BioMAP Diversity Plus: KF3CT Assay for Matrix Metallopeptidase 9 (MMP9) Biomarker Activity (AID 2283074).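 As to AC50: MMP9 protein level quantified by ELISA in the co-culture.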 The following applies: primary human keratinocytes with fibroblasts; actives raise or lower the signal. A digest of the protocol:
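Human keratinocyte and foreskin fibroblast co-culture exposed to chemicals for 24 h; MMP9 biomarker measured by ELISA, bidirectional fitting relative to DMSO; cytotoxicity tracked by SRB total protein staining in parallel cultures.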

Read-out in test [3]: urokinase plasminogen activator (uPA), PLAU (gene 5328)
Briefly: BSK_KF3CT_uPA: BioMAP Diversity Plus: KF3CT Assay for urokinase plasminogen activator (uPA) Biomarker Activity (AID 2283075). The settings on record: primary human keratinocytes with fibroblasts; actives raise or lower the signal. A digest of the protocol: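 Primary human keratinocyte/foreskin fibroblast co-culture exposed to chemical; uPA measured by ELISA at 24 h. Bidirectional fit versus DMSO, with parallel SRB total-protein staining for cytotoxicity.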

Read-out in test [4]: CD40, CD40 (gene 958)
Briefly: BSK_LPS_CD40: BioMAP Diversity Plus: LPS Assay for CD40 Biomarker Activity (AID 2283076). The following applies: primary human HUVEC with PBMC; actives raise or lower the signal. A digest of the protocol:
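Using a multiplexed primary human co-culture (umbilical vein endothelium plus PBMC), CD40 was read by ELISA 24 h after dosing, with cytotoxicity tracked by sulforhodamine B staining of parallel cultures and activity fitted bidirectionally versus DMSO.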

Read-out in test [5]: E-selectin (Homo sapiens) (UniProt P16581)
Nature of the test: BSK_LPS_Eselectin: BioMAP Diversity Plus: LPS Assay for Eselectin Biomarker Activity (AID 2283077). The settings on record: primary human HUVEC with PBMC; actives raise or lower the signal. A digest of the protocol: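 Dose chemical onto LPS-driven HUVEC/PBMC co-culture; after 24 h, run ELISA for E-selectin; fit up- and down-going responses relative to DMSO control.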

Read-out in test [6]: Interleukin-8 (IL8), CXCL8 (gene 3576)
Nature of the test: BSK_LPS_IL8: BioMAP Diversity Plus: LPS Assay for Interleukin-8 (IL8) Biomarker Activity (AID 2283078). The settings on record: primary human HUVEC with PBMC; actives raise or lower the signal. A digest of the protocol:
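In this LPS system, chemical-treated human umbilical vein endothelium/PBMC co-cultures were harvested at 24 h for IL-8 ELISA.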

Test [7] in a line: BSK_LPS_SRB: Viability Assessment in the BioMAP Diversity Plus: LPS Assay (AID 2283079).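 Also: total protein by sulforhodamine B absorbance as a cytotoxicity measure; measured one day after compound addition; fitted in both directions against DMSO so loss or gain of signal counts.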 The following applies: primary human HUVEC with PBMC. A digest of the protocol: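 Cytotoxicity endpoint in human endothelial–PBMC co-culture: 24 h exposure, then SRB (0.1%) staining, 560 nm read.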
Read-out in test [8]: Interleukin-1 alpha (IL1a), IL1A (gene 3552)
Nature of the test: BSK_LPS_IL1a: BioMAP Diversity Plus: LPS Assay for Interleukin-1 alpha (IL1a) Biomarker Activity (AID 2283080). The following applies: primary human HUVEC with PBMC; actives raise or lower the signal. A digest of the protocol: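 Primary human HUVEC and PBMC co-culture stimulated with LPS is dosed and harvested at 24 h. Both increases and decreases in ELISA-measured IL-1a are scored relative to DMSO.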

Read-out in test [9]: Monocyte Chemoattractant Protein-1 (MCP1), CCL2 (gene 6347)
Nature of the test: BSK_LPS_MCP1: BioMAP Diversity Plus: LPS Assay for Monocyte Chemoattractant Protein-1 (MCP1) Biomarker Activity (AID 2283081).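 As to AC50: secreted MCP-1 protein quantified by ELISA in culture supernatant.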 The settings on record: primary human HUVEC with PBMC; actives raise or lower the signal. A digest of the protocol:
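Values derive from bidirectional fitting against DMSO of ELISA-measured MCP-1 in a human primary endothelial and mononuclear cell co-culture, 24 h after chemical addition under LPS activation.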

Test [10] is described as follows: BSK_LPS_PGE2: BioMAP Diversity Plus: LPS Assay for Prostaglandin E2 (PGE2) Biomarker Activity (AID 2283082).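 As to AC50: secreted prostaglandin E2 measured by ELISA in LPS-stimulated co-culture.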 The settings on record: primary human HUVEC with PBMC; actives raise or lower the signal. A digest of the protocol:
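HUVEC plus human PBMC co-culture stimulated with LPS; secreted PGE2 quantified by ELISA 24 h after chemical dosing. Activity fitted bidirectionally against DMSO baseline; parallel SRB staining (0.1% SRB after 10% TCA fixation, 560 nm) flags overt cytotoxicity.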

Read-out in test [11]: Macrophage colony-stimulating factor (MCSF), CSF1 (gene 1435)
Briefly: BSK_LPS_MCSF: BioMAP Diversity Plus: LPS Assay for Macrophage colony-stimulating factor (MCSF) Biomarker Activity (AID 2283083). The settings on record: primary human HUVEC with PBMC; actives raise or lower the signal. A digest of the protocol:
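Bidirectional fit versus DMSO of ELISA-measured M-CSF in co-cultured human umbilical vein endothelial cells and PBMC, sampled 24 h after dosing.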

Read-out in test [12]: Tissue Factor, F3 (gene 2152)
Nature of the test: BSK_LPS_TissueFactor: BioMAP Diversity Plus: LPS Assay for Tissue Factor Biomarker Activity (AID 2283084). The settings on record: primary human HUVEC with PBMC; actives raise or lower the signal. A digest of the protocol:
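Read-out: CD142 ELISA, 24 h. System: LPS-driven human endothelial/PBMC co-culture. Analysis: up- or down-signal fitted against DMSO.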

Read-out in test [13]: Tumor necrosis factor (Homo sapiens) (UniProt P01375)
Nature of the test: BSK_LPS_TNFa: BioMAP Diversity Plus: LPS Assay for Tumour Necrosis Factor alpha (TNFa) Biomarker Activity (AID 2283085). The settings on record: primary human HUVEC with PBMC; actives raise or lower the signal. A digest of the protocol: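 Human umbilical vein endothelial cells co-cultured with PBMC and stimulated with LPS. TNFa was measured by ELISA 24 h after chemical dosing, fitted bidirectionally relative to DMSO.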

Read-out in test [14]: Vascular cell adhesion molecule 1 (VCAM1), VCAM1 (gene 7412)
Nature of the test: BSK_LPS_VCAM1: BioMAP Diversity Plus: LPS Assay for Vascular cell adhesion molecule 1 (VCAM1) Biomarker Activity (AID 2283086). The settings on record: primary human HUVEC with PBMC; actives raise or lower the signal. A digest of the protocol: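 Human umbilical vein endothelial cells co-cultured with PBMC and stimulated with LPS; VCAM-1 measured by ELISA 24 h after dosing. Bidirectional curve fitting against DMSO baseline; cytotoxicity tracked in parallel by SRB total-protein staining.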

Read-out in test [15]: CD38, CD38 (gene 952)
Nature of the test: BSK_SAg_CD38: BioMAP Diversity Plus: SAg Assay for CD38 Biomarker Activity (AID 2283087). The settings on record: primary human HUVEC with PBMC; actives raise or lower the signal. A digest of the protocol: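 Human HUVEC plus PBMC co-culture stimulated with superantigen; CD38 measured by ELISA 24 h after chemical dosing. Fluorescence read-out, bidirectional fit against DMSO; cytotoxicity tracked in parallel by SRB and Alamar Blue.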

Read-out in test [16]: CD40, CD40 (gene 958)
Briefly: BSK_SAg_CD40: BioMAP Diversity Plus: SAg Assay for CD40 Biomarker Activity (AID 2283088). The settings on record: primary human HUVEC with PBMC; actives raise or lower the signal. A digest of the protocol:
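Endpoint derived by fitting increases or decreases versus DMSO controls. CD40 is detected by fluorescence ELISA in a human vascular co-culture of endothelium and PBMC at 24 h.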

Read-out in test [17]: CD69, CD69 (gene 969)
Nature of the test: BSK_SAg_CD69: BioMAP Diversity Plus: SAg Assay for CD69 Biomarker Activity (AID 2283089).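 As to AC50: cell surface CD69 protein quantified by ELISA with fluorescence detection.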 The settings on record: primary human HUVEC with PBMC; actives raise or lower the signal. A digest of the protocol:
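Values derive from bidirectional fitting relative to DMSO vehicle. Cells: umbilical vein endothelium plus peripheral blood mononuclear cells, treated 24 h before fluorescent ELISA for CD69.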

Read-out in test [18]: Monocyte Chemoattractant Protein-1 (MCP1), CCL2 (gene 6347)
Briefly: BSK_SAg_MCP1: BioMAP Diversity Plus: SAg Assay for Monocyte Chemoattractant Protein-1 (MCP1) Biomarker Activity (AID 2283090). The following applies: primary human HUVEC with PBMC; actives raise or lower the signal. A digest of the protocol: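 MCP-1 levels in the endothelial–PBMC SAg co-culture were quantified by ELISA at 24 h post-dosing; both increases and decreases versus DMSO scored. Cytotoxicity monitored by SRB total protein in parallel cultures.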

Read-out in test [19]: E-selectin (Homo sapiens) (UniProt P16581)
Nature of the test: BSK_SAg_Eselectin: BioMAP Diversity Plus: SAg Assay for Eselectin Biomarker Activity (AID 2283091). The following applies: primary human HUVEC with PBMC; actives raise or lower the signal. A digest of the protocol:
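Endpoint values derive from bidirectional fitting relative to DMSO, using ELISA-measured E-selectin in a human vascular co-culture (umbilical vein endothelium plus PBMC) sampled 24 h after dosing.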

Read-out in test [20]: Monokine induced gamma interferon (MIG), CXCL9 (gene 4283)
Briefly: BSK_SAg_MIG: BioMAP Diversity Plus: SAg Assay for Monokine induced gamma interferon (MIG) Biomarker Activity (AID 2283092). The settings on record: primary human HUVEC with PBMC; actives raise or lower the signal. A digest of the protocol:
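Values reflect bidirectional fitting of ELISA-measured MIG against DMSO vehicle, taken 24 h after dosing of a co-culture of human umbilical vein endothelial cells and peripheral blood mononuclear cells.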

Chain of Tumor necrosis factor (Homo sapiens) (P01375 whole entry, looked up): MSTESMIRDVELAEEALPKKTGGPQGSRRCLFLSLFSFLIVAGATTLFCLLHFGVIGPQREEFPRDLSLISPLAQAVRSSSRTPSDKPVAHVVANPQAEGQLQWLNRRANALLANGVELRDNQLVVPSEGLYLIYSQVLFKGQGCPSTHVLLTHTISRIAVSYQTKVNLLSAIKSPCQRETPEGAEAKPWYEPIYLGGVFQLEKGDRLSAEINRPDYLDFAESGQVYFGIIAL
Chain of E-selectin (Homo sapiens) (P16581 whole entry, looked up): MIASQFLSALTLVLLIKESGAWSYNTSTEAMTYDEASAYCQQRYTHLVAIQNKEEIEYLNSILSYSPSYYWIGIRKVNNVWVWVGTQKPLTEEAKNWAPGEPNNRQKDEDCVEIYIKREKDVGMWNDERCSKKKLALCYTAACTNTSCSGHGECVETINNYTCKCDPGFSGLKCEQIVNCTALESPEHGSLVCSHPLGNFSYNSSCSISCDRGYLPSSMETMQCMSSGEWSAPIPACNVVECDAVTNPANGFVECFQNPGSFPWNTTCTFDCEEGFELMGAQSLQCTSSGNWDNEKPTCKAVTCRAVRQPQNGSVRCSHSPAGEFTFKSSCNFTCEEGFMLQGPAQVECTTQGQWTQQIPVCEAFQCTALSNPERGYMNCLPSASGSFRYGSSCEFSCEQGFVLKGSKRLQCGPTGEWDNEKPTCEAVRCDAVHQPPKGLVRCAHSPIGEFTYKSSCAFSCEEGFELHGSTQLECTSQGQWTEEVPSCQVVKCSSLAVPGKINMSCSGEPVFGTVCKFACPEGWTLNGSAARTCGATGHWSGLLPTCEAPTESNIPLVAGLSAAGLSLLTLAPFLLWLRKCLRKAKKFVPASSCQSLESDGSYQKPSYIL

As to `Clc1ccccc1C(c1ccccc1)(c1ccccc1)n1ccnc1`, the concentration at half-maximal activity (AC50) (in general, the midpoint of the concentration-response curve, whichever way the signal moves) in test [1] is 7.25 µM (active); in test [2], 5.43 µM (active); in test [3], 9.72 µM (active); in [4], 14.7 µM (active); in test [5], 30.7 µM (active); in test [6], 30.9 µM (active). In addition, the AC50 is 23.1 µM (active) in [7]; 30.5 µM (active) in test [8]; 29.7 µM (active) in test [9]; 5.45 µM (active) in test [10]; 28.3 µM (active) in test [11]; 31.9 µM (active) in test [12]. The AC50 in test [13] is 32.9 µM (active); in test [14], 22.4 µM (active); in [15], 25.9 µM (active); in test [16], 20 µM (active); in [17] it was 24.3 µM (active); in test [18], 26.1 µM (active). Also, the AC50 was 14 µM (active) in test [19] and 35.1 µM (active) in [20].

As for `CC1=CC(=O)/C(=C(/C)O)C(=O)O1`, the figures for the concentration at half-maximal activity (AC50) in test [1] and in [8] were 0.396 µM (active) and 20 µM (active), respectively. Besides, the result in test [2], in test [3], in test [4], in test [5], in test [6] and in test [7] was inactive. The outcome in test [9], in test [10], in test [11], in [12], in test [13] and in test [14] was inactive. Besides, the outcome in [15], in test [16], in test [17], in test [18] and in test [19] was inactive.

In the case of `CN1C(=O)N(c2ccccc2Br)Cc2cnc(Nc3ccc4c(c3)OCC(CO)O4)nc21` (configuration not stated), the AC50 in test [1] was 31 µM (active); in test [2] it was 6.07 µM (active); in [3], 12.4 µM (active); in test [4], 7.42 µM (active); in test [5] it was 7.07 µM (active); in test [6], 6.07 µM (active). In addition, the AC50 in test [7] is 4.68 µM (active); in test [8], 9.1 µM (active); in test [9], 5.19 µM (active); in test [10], 3.63 µM (active); in [11], 9.88 µM (active); in [12] it was 3.52 µM (active). Also, the half-maximal activity concentration (AC50) in [13] was 3.14 µM (active); in test [14] it was 7.92 µM (active); in test [15] it was 2.36 µM (active); in [16], 2.19 µM (active); in test [17] it was 2.08 µM (active); in test [18] it was 1.9 µM (active). In addition, in [19], the AC50 is 1.37 µM (active).

As for `Cc1oc2c(NC(=O)c3c(Cl)cccc3Cl)cccc2c1C(C)(C)O`, the result in test [1], in test [2], in test [3], in test [4], in test [6] and in [8] was inactive. Besides, the result in test [9], in [11], in [13] and in [14] was inactive. The AC50 was 6.04 µM (active) in test [5]; 26.5 µM (active) in [7]; 21.1 µM (active) in test [10]; 4.5 µM (active) in test [12]; 21.3 µM (active) in test [15]; 20.9 µM (active) in [16]. Also, the AC50 is 19.2 µM (active) in test [17], 7.57 µM (active) in test [18] and 7.6 µM (active) in test [19].

Take `O=C(O)Cn1c(=O)n(Cc2ccc(Br)cc2F)c(=O)c2ccc(Cl)cc21`: the result in test [1], in test [2], in [3], in test [4], in [5] and in test [6] was inactive. The outcome in test [7], in [8], in test [9], in [11], in test [12] and in test [14] was inactive. Besides, the outcome in test [15], in test [16], in test [17], in test [18], in test [19] and in test [20] was inactive. Moreover, the AC50 in test [10] was 10.5 µM (active); in test [13], 1.07 µM (active).
